Screens as filed in PubChem BioAssay.
Most compounds without a hit are left out; they make up all but 18% or so of the library.
DT40 TDP1 no CPT: qHTS for Inhibitors of human tyrosyl-DNA phosphodiesterase 1 (TDP1): qHTS in cells in absence of CPT | DT40 Tdp1-/- hTDP1 cells, no CPT, ATP luminescence, 48 h | Potency, µM (doses to about 46.2 µM), inactives show top-dose activity change, negative = growth inhibition, hits mostly inhibitors | 15% of 420,000 active | AID 686978, 2013; also: potency is read from the fitted curve at half-maximal effect; nearly all actives have a fitted effect of over 55% in size
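Stably hTDP1-transfected Tdp1-null chicken DT40 cells were treated with library compounds minus camptothecin and grown for at least 48 hr at 37 °C, after which cellular ATP was quantified by luminescence.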
LDHA block: blocks human lactate dehydrogenase A; 0.15% of 480,000 active; AID 1347041; purified LDHA, NADH/diaphorase-resazurin fluorescence; stronger effect = lower value; P00338; activity change, % (values are at about 110 or 230 µM); in the data active = activity change below about -30%; inconclusive = mostly about -25% to -30%;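 also: plate controls were DMSO wells for no effect and wells without enzyme for full effect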
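LDH5 2 nM; NADH 0.06 mM, pyruvate 0.2 mM; 200 mM Tris pH 7.4, EDTA, Tween-20; 5 min RT. Detection: diaphorase 0.133 mg/mL + resazurin 37 µM, fluorescence ex540/em590 at 0 and 20 min; normalized to enzyme-free and DMSO wells.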
RORgamma inh: ROR gamma (mouse) transcription inhibition; Potency, µM (top dose mostly 53.6 µM), inactives show at the highest dose activity change, negative = inhibition, actives largely listed as inhibitors; Drosophila S2 Gal4-RORgamma UAS-luciferase reporter, 20 h; P51450; 5.4% of 310,000 active; also: potency is read from the fitted curve at half-maximal effect; nearly all actives have a fitted effect of over 60% in size
Target sequence (P51450 whole entry, looked up, the tested form may be a part): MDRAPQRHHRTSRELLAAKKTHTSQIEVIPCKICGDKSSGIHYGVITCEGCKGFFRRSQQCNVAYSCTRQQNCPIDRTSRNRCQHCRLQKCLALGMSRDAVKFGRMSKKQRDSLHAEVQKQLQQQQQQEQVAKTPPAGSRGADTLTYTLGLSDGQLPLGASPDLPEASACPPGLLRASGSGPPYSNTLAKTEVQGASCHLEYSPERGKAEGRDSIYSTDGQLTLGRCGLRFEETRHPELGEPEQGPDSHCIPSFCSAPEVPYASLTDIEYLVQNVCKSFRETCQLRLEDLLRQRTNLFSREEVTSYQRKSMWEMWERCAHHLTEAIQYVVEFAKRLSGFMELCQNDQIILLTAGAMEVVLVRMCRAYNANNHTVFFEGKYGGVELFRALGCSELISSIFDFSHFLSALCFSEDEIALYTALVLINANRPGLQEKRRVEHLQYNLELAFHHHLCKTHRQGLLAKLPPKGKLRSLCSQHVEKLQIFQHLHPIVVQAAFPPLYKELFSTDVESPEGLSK
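Read-out: Photinus luciferase luminescence; inhibitors lower reporter signal. Insect Schneider cells with Gal4-ROR gamma fusion under metallothionein promoter, UAS reporter; 700 uM final copper sulfate induction, 20 hr, ambient temperature.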
IL-1B inflam inh: inhibitors of inflammasome signaling (IL-1 beta secretion) | activity change, % at 57.5 µM | 4.7% of 360,000 active | THP-1 LPS/ATP IL-1B secretion, AlphaLISA, 16 h; stronger effect = lower value; in the data active = activity change below about -50%; inconclusive = mostly about -30% to -49%
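Secreted IL-1B measured by AlphaLISA bead assay after 16 h compound exposure of THP-1 cells; compounds (final up to 57.5 uM) added 1 h before LPS (250 ng/mL) and ATP (1.25 mM) stimulation; lower signal means less secretion.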
Gal4-VP16 FLuc: inhibits Gal4-VP16 luciferase reporter, ROR gamma counter-screen | Drosophila S2 Gal4-VP16 UAS-luciferase, luminescence, 20 h | Potency, µM (doses to about 53.6 µM), for inactives: at the top dose activity, negative = inhibition, actives largely listed as inhibitors | 3.5% of 310,000 active;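 also: Gal4-VP16 expression switched on by copper sulfate through the metallothionein promoter; potency is read from the fitted curve at half-maximal effect; nearly all actives have a fitted effect of over 50% in size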
TDP1 cell CPT: DT40-hTDP1 cell growth loss with CPT | chicken DT40 Tdp1-/-;hTDP1 cells + 20 nM CPT, ATP luminescence, 48 h | Potency, µM (top dose mostly 46.2 µM), inactives show top-dose activity change, negative = growth inhibition, usual class: inhibitors | 12% of 420,000 active | AID 686979; also: potency is read from the fitted curve at half-maximal effect; nearly all actives have a fitted effect of over 55% in size
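Chicken DT40 Tdp1-/- cells stably complemented with human TDP1 were seeded at 400 cells/well in medium containing 20 nM camptothecin, exposed to pin-transferred compounds, and grown at 37 °C for at least 48 hr. Viability was read as ATP luminescence.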
The depositor's hits bear a star; ? = inconclusive; . = no result shown; [ ] = remark or other dose. Unless noted, calls follow the shape of the dose curve; as a rule, active = well fitted curve in the direction sought with a large enough effect; inconclusive = small, poorly fitted or top-dose-only effect, or another doubt; inactive = no such curve, though single readings can be large; an effect the other way counts as inactive or inconclusive. Unless noted, % is scaled to controls: 0 for no effect and ±100 for the full control effect.

SMILES	DT40 TDP1 no CPT	LDHA block	RORgamma inh	IL-1B inflam inh	Gal4-VP16 FLuc	TDP1 cell CPT
Cc1ccnc(Nc2nc(-c3ccc(F)cc3)cs2)c1	?	-1	11µM*	-93*	?	?
O=C(OCC1OC2C(Oc3nc(=O)ccn32)C1O)c1ccccc1 (stereo unspecified)	-11%	-7	4%	0	-6%	-2%
O=C(NC1CCCc2ccccc21)c1cccs1 (stereo unspecified)	.	4	.	.	.	.
COCCCNc1ccn2nc(-c3cc(OC)c(OC)c(OC)c3)cc2n1	?	5	.	-18	.	?
C=CCn1c(=O)c2ccc(C(=O)NCc3ccccc3)cc2n(Cc2ccccc2Cl)c1=O	7.3µM*	-6	11%	11	-2%	8.2µM*
COc1ccccc1/C=C1\N=C(SC)SC1=O	.	-20	.	.	.	.
O=C(CCNC(=O)c1ccc(Cl)cc1)Nc1cc(C(F)(F)F)ccc1N1CCOCC1	23µM*	-4	.	-13	.	26µM*
Cc1ccc(N/N=C(/Sc2nnnn2-c2ccccc2)C(=O)c2ccccc2)cc1	?	2	10µM*	-10	?	29µM*
CCS(=O)(=O)N1CCc2cc(C(=O)Nc3ccc(OC)c(Cl)c3)ccc21	18µM*	5	.	.	.	?
CC(NC(=O)c1cccnc1N(C)C)c1ccc(F)cc1 (stereo unspecified)	.	-3	.	.	.	.
Cc1cccc(CN2CCC(CNC(=O)Nc3cn(C)c(=O)c4ccccc34)CC2)c1	.	0	.	.	.	.
CCN(Cc1ccccc1)c1ccc(/C=N/NC(=O)c2cccc(S(=O)(=O)N3CCOCC3)c2)cc1	13µM*	-1	6.3µM*	5	7.9µM*	?
Cc1ccc(Cn2c(O)c(N=NC(=S)Nc3ccccc3F)c3ccccc32)cc1	5.8µM*	-11	4µM*	-6	7.1µM*	6.5µM*
O=C(Nc1ccc(C(F)(F)F)cc1)C1CCCC1	.	3	.	.	.	.
CCC(c1nnnn1-c1c(C)cccc1C)N1CCN(c2ccc(C(F)(F)F)cc2[N+](=O)[O-])CC1 (stereo unspecified)	-58%	-2	.	?	.	?
Cc1cc(C)n(CCc2nnc(Nc3ccn(Cc4ccccc4Cl)n3)s2)n1	.	-4	.	.	.	.
CCOC(=O)C1=C(C)Nc2nc(SCc3cccc(C)c3)nn2C1c1cccs1 (stereo unspecified)	.	-5	.	.	.	.
C/C(=C\C(=O)c1ccc(Br)cc1)Nc1cccc(Cl)c1	-25%	2	.	18	.	-2%
COc1cc(-c2cc(=O)c3c(O)c(OC)c(OC)cc3o2)cc(OC)c1O	?	15	0%	-19	-1%	16µM*
CC(C)C[C@H]1CNC(=O)C(=O)N1C[C@H]1CCCN1C[C@H](CC(C)C)N1C[C@H](Cc2ccccc2)N(CC2CCCCC2)C(=O)C1=O	3%	6	.	9	.	-2%
O=c1[nH]c2ccccc2nc1/C=C/c1ccc(F)cc1	?	-4	50%	18	-2%	?
CC1CCN(S(=O)(=O)c2ccc3c(ccc(=O)n3CC(=O)NCc3ccccc3)c2)CC1	?	6	.	.	.	-29%
S=C(NCCCN1CCOCC1)N1CCN(c2nc(-c3ccccc3)cs2)CC1	23µM*	-11	-19%	-87*	-5%	?
C=C(C)COc1cccc(N)c1	.	17	.	.	.	.
Cc1cc(C)c(C2=CC(=O)C[C@H](c3ccc4c(c3)OCO4)C2)c(C)c1	?	1	.	8	.	18µM*
SMILES	DT40 TDP1 no CPT	LDHA block	RORgamma inh	IL-1B inflam inh	Gal4-VP16 FLuc	TDP1 cell CPT
O=C(NCCc1ccc2c(c1)OCCO2)c1ccccc1NS(=O)(=O)c1cccs1	.	5	.	.	.	.
O=C(CSc1ccc(Cl)cc1)Nc1cccc(-c2nc3ccccc3[nH]2)c1	10µM*	-9	?	-9	10µM*	9.2µM*
CC(=O)Nc1ccc(C(=O)N/N=C/c2cc(Br)cc(Br)c2O)cc1	10µM*	-11	5µM*	126	-25%	12µM*
Cc1cc(OCC(=O)Nc2ccc(N3CCN(C(=O)c4ccco4)CC3)cc2)cc(C)c1Cl	10µM*	-4	-28%	-4	-21%	9.2µM*
CC(C)(C)c1ccc(C(=O)NC(=S)NCc2cccnc2)cc1	18µM*	1	-5%	4	-11%	16µM*
O=C(Nc1ccccc1)c1cc2ccccc2s1	-24%	-4	.	19	.	1%
Brc1ccc[n+](CCc2ccccc2)c1	-24%	-23	.	.	.	-7%
